Most compounds without a hit are left out; they make up all but 15% or so of the library.
DT40 TDP1 no CPT: qHTS for Inhibitors of human tyrosyl-DNA phosphodiesterase 1 (TDP1): qHTS in cells in absence of CPT; DT40 Tdp1-/- hTDP1 cells, no CPT, ATP luminescence, 48 h; Potency, µM (doses to about 46.2 µM), for the others: at the highest dose activity change, negative = growth inhibition, actives largely listed as inhibitors; 420,000 tested, 15% active; AID 686978, 2013; further: nearly all actives have a fitted effect of over 55% in size
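Growth of hTDP1-complemented DT40 Tdp1-knockout cells is measured by ATP luminescence after at least 48 hr compound exposure at 37 °C, with DMSO substituting for the 20 nM CPT used in the parallel screen.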
ELG1 repair inh: ELG1-dependent DNA repair inhibition | HEK293T ELG1-luciferase reporter, luminescence, 16 h; DNA damage induced by 5-fluorouridine | Potency, µM (top dose mostly 46.1 µM), without a hit: top-dose activity change, negative = inhibition, usual class: inhibitors | 330,000 tested, 2.3% active; further: nearly all actives have a fitted effect of over 55% in size
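Overnight (16 hr) co-exposure of 2,000 cells/well to 5-fluorouridine and compound at 37 °C preceded detection. Luciferase was quantified via ONE-Glo luminescence; loss of signal denotes inhibition.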
12-LOX inh: ALOX12 (human) lipoxygenase inhibition; P18054; purified 12hLO, xylenol orange hydroperoxide absorbance; Potency, µM (titrated, usually from 108 µM), inactives show at the top dose activity change, negative = inhibition, actives largely listed as inhibitors; 580,000 tested, 1.1% active; AID 1671190
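Hydroperoxide product was detected by ferrous iron/xylenol orange as the 573 to 405 nm absorbance ratio. Arachidonic acid at 40 uM (final) was turned over for 30 min at room temperature by 150 nM human 12hLO, pH 7.0 Hepes buffer, after 15 min compound preincubation.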
DT40 TDP1 CPT: DT40-hTDP1 cell growth loss with CPT; chicken DT40 Tdp1-/-;hTDP1 cells + 20 nM CPT, ATP luminescence, 48 h; Potency, µM (doses to about 46.2 µM), inactives show top-dose activity change, negative = growth inhibition, hits mostly inhibitors; 420,000 tested, 12% active; further: nearly all actives have a fitted effect of over 55% in size
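Cell growth measured by CellTiter-Glo luminescence after a minimum 48 h, 37 C compound exposure with 20 nM CPT in Tdp1-knockout DT40 cells stably expressing hTDP1, seeded 400/well; qHTS titration format.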
ELG1-Luc inh: confirmation of human ELG1-dependent DNA repair inhibitors. shares compounds with ELG1 repair inh. HEK293T ELG1-luciferase levels, luminescence; cells co-treated with 5-fluorouridine. Potency, µM (series often up to 46.1 µM), for the others: top-dose activity change, negative = inhibition, most hits filed as inhibitors. 670 tested, 68% active; further: nearly all actives have a fitted effect of over 55% in size
ELG1-Luc MMS: MMS-stimulated human ELG1 repair inhibition, confirmed | Potency, µM (doses to about 46.1 µM), without a hit: at the top dose activity change, negative = inhibition, hits mostly inhibitors | HEK293T luciferase-tagged ELG1 level, MMS stimulated | 670 tested, 53% active | shares compounds with ELG1 repair inh; further: nearly all actives have a fitted effect of over 60% in size
ELG1 5FU viab: confirmation of ELG1 repair inhibitors: viability with 5FU. cell viability with 5-FU, ELG1-dependent repair. Potency, µM (titrated, usually from 46.1 µM), without a hit: at the top dose activity change, negative = viability loss, usual class: cytotoxic. shares compounds with ELG1 repair inh. AID 624250. 670 tested, under 10 active;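 further: ELG1-luc HEK293T cells cotreated with 5-fluorouridine at 10 µM final; viability measured 16 h after compound addition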
ELG1 MMS cell: confirmation of ELG1 repair inhibitors: viability with MMS | shares compounds with ELG1 repair inh | Cell viability with MMS, ELG1-dependent DNA repair | Potency, µM (doses to about 46.1 µM), inactives show top-dose activity change, negative = viability loss, hits mostly cytotoxic | 670 tested, 33% active;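 further: ELG1-luc HEK293T cells co-treated with 10 µM MMS; viability read 16 h after compound addition; nearly all actives have a fitted effect of over 60% in size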
Cell viab unstim: counter-screen for ELG1 repair inhibitors: unstimulated cell viability | shares compounds with ELG1 repair inh | cell viability counter-screen, unstimulated, luminescence | Potency, µM (series often up to 45.9 µM), inactives show top-dose activity change, negative = loss of viability, hits mostly cytotoxic | 900 tested, 8% active | AID 624252;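 further: compound exposure lasted 16 hours before reading; nearly all actives have a fitted effect of over 55% in size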
* marks the source's active call; other numbers are inactive results; ? = inconclusive; nt = no result given; [ ] = another dose, or the depositor's remark. The call rests on the fitted dose curve; in most records, active means well fitted curve in the direction sought with a large enough effect; inconclusive means small, poorly fitted or top-dose-only effect, or another doubt; inactive means no such curve, though single readings can be large; an effect the other way counts as inactive or inconclusive. On the % scale 0 is the no-effect control and ±100 the full control effect; potency means the concentration at half of the fitted maximal effect.

SMILES | DT40 TDP1 no CPT | ELG1 repair inh | 12-LOX inh | DT40 TDP1 CPT | ELG1-Luc inh | ELG1-Luc MMS | ELG1 5FU viab | ELG1 MMS cell | Cell viab unstim
CC(C)NC(=O)Nc1cccc2c1O[C@H](CN(C)C(=O)Nc1ccc(C(F)(F)F)cc1)[C@@H](C)CN([C@H](C)CO)C2=O | -16% | 1.3µM* | -5% | -11% | 2.2µM* | 15% | ? | 4% | -2%
C[C@H](CO)N1C[C@H](C)[C@@H](CN(C)C(=O)Nc2ccccc2)Oc2c(NC(=O)Cc3ccccc3)cccc2C1=O | 5% | 17% | 1% | -25% | nt | nt | nt | nt | nt
C[C@H](CO)N1C[C@H](C)[C@@H](CN(C)C(=O)Nc2ccc(C(F)(F)F)cc2)Oc2c(NC(=O)Cc3ccccc3)cccc2C1=O | -24% | ? | 0% | -21% | 2.5µM* | -3% | ? | 23% | 8%
COc1cc(CN2C[C@@H]3C(=O)N(CCCN4CCCC4=O)C(=O)[C@@H]3C2)cc(OC)c1OC | nt | nt | 12% | nt | nt | nt | nt | nt | nt
CC(C)NC(=O)Nc1cccc2c1O[C@H](CN(C)C(=O)Nc1ccccc1)[C@@H](C)CN([C@H](C)CO)C2=O | -4% | ? | 7% | -9% | nt | nt | nt | nt | nt
Cn1nccc1OCc1cn2c(=O)n(C)cc(-c3cccc(OCc4ccccc4)c3)c2n1 | nt | nt | -7%[176 µM] | nt | nt | nt | nt | nt | nt
C[C@H](CO)N1C[C@H](C)[C@@H](CN(C)C(=O)Nc2ccc(C(F)(F)F)cc2)Oc2c(NC(=O)CCC(F)(F)F)cccc2C1=O | ? | 1.8µM* | -11% | ? | 3.5µM* | 22% | ? | 9% | -8%
O=C(c1ccc(Br)o1)N1CCCN(c2cc(-c3ccc(Cl)cc3)[nH]n2)CC1 | nt | nt | 3% | nt | nt | nt | nt | nt | nt
